In the library only some 21% were active in any assay of this set; here they are far more common.
NS1 inh: qHTS Assay for Inhibitors of Influenza NS1 Protein Function; Potency, µM (titrated, usually from 46.1 µM), for inactives: top-dose activity, positive = more growth; 270,000 tested, 0.4% active; AID 2326, 2010; calls by dose curve; also: potency is read from the fitted curve at half-maximal effect; actives are rising curves; nearly all actives have a fitted effect of over 50% in size
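Growth recovery, yeast-based: influenza A NS1 expressed in S. cerevisiae causes slow growth, and suppressors are detected by OD600. The parent strain without NS1 is used as positive control.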
Cycloheximide cs: Cycloheximide Counterscreen for Small Molecule Inhibitors of Shiga Toxin | max response, % | cell reporter, cycloheximide protein synthesis inhibition counterscreen | 300,000 tested, 12% active; in the data active = max response mostly above about 13%, no sharp cut-off; inactive = mostly below about 14%; also: read at 38.3 µM for the half of the compounds with a filed dose; 0% is about no effect
Pf growth 48h: Primary qHTS for delayed death inhibitors of the malarial parasite plastid, 48 hour incubation | Potency, µM (top dose mostly 28.7 µM), inactives show at the highest dose activity change, negative = inhibition, hits mostly inhibitors | P. falciparum luciferase growth in erythrocytes, 48 h | 310,000 tested, 5.9% active; also: potency is read from the fitted curve at half-maximal effect; % is scaled to controls: 0 for no effect and ±100 for the full control effect
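Read-out is firefly luciferase luminescence from an integrated reporter in P. falciparum, so falling signal marks reduced parasite growth. Infected erythrocytes were at 2% hematocrit and 0.1% parasitemia (final) in Albumax-supplemented RPMI 1640.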
Shiga toxin inh: A qHTS for Small Molecule Inhibitors of Shiga Toxin; 290,000 tested, 9.2% active; inhibition, % at 38.7 µM; AID 2315, 2010; Vero cells, Shiga toxin protein synthesis inhibition reporter; in the data active = inhibition mostly above about 28%, no sharp cut-off; inactive = mostly below about 43%; also: 0% is about no effect
SARS PLpro yeast: qHTS of Yeast-based Assay for SARS-CoV PLP; Potency, µM (titrated, usually from 32.9 µM), for the others: top-dose activity, positive = growth rescue, usual class: activators; S. cerevisiae expressing SARS-CoV PLpro, growth rescue; 330,000 tested, 0.19% active; AID 485353, 2010; calls by dose curve; also: potency is read from the fitted curve at half-maximal effect; 0% is about no effect; nearly all actives have a fitted effect of over 55% in size
Pf growth 96h: Primary qHTS for delayed death inhibitors of the malarial parasite plastid, 96 hour incubation; P. falciparum luciferase reporter growth, 96 h; Potency, µM (titrated, usually from 28.7 µM), for the others: at the highest dose activity change, negative = inhibition, actives largely listed as inhibitors; 320,000 tested, 6.9% active; AID 504834, 2011; also: potency is read from the fitted curve at half-maximal effect; % is scaled to controls: 0 for no effect and ±100 for the full control effect
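Two parasite generations (96 h, 37 C, 5% CO2) of compound exposure in infected erythrocytes (0.05% parasitemia, 2% hematocrit). Luciferase-reporter P. falciparum; decreased luminescence indicates inhibited growth, aimed at apicoplast-acting delayed death.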
* marks the source's active call; other numbers are inactive results; i = inactive; u = inconclusive; x = not tested or not shown. Unless noted, calls follow the shape of the dose curve; as a rule, active = well fitted inhibition curve with a large enough effect; inconclusive = small, poorly fitted or top-dose-only effect, or another doubt; inactive = no such curve, though single readings can be large or run the other way.

SMILES	NS1 inh	Cycloheximide cs	Pf growth 48h	Shiga toxin inh	SARS PLpro yeast	Pf growth 96h
Cc1cccc(C)c1NC(=O)CNC(=O)c1ccc(S(=O)(=O)NCc2ccco2)cc1	x	x	-12%	x	-2%	-30%
CCC(NC(=S)NCc1ccc(F)cc1)c1ccccc1 (stereo not drawn)	-36%	-3	6.6µM*	21	1%	u
O=c1[nH]c(/C=C\c2ccc(O)c(Cl)c2)nc(O)c1[N+](=O)[O-]	3%	2	-19%	-10	-2%	219%
COc1ccc(C(=O)Nc2ccccc2N2CCCCC2)cc1[N+](=O)[O-]	-50%	-1	u	-4	-2%	12µM*
Cc1ccc2[nH]cc(CCNC(=O)Nc3ccccc3)c2c1	-6%	12*	x	-9	3%	u
CCCN(CC(=O)Nc1ccc(F)c(F)c1F)C(=O)Cc1ccc(S(=O)(=O)N2CCOCC2)s1	x	x	12µM*	x	0%	u
Cc1ccc(-n2ncc(Cl)c2C(=O)NC2CC2)cc1	-7%	49*	296%	93*	-1%	233%
CC1(C)Cc2ccccc2-c2nc(NCCCO)n(-c3ccccc3)c(=O)c21	9%	-1	u	36	-1%	u
C=CCN1C(=O)N(c2ccccc2)C(=O)C1CC(=O)Nc1ccc(OC)cc1 (stereo not drawn)	-9%	4	7%	x	6%	-4%
COC(=O)CSC(C)C(=O)Nc1nnc(C(C)C)s1 (stereo not drawn)	x	-4	0%	-5	-3%	14%
CC1CCC(NC(=O)CC(NC(N)=O)c2ccccc2Cl)CC1 (stereo not drawn)	u	31*	17%	57	12%	79%
CCOc1ccc(CCNC(=O)C2CCCN(S(=O)(=O)N3CC(C)CC(C)C3)C2)cc1OCC (stereo not drawn)	13%	2	u	-4	-3%	0%
COCCNC(=O)C1CC(c2ccccc2C(F)(F)F)=NO1 (stereo not drawn)	x	x	u	x	1%	71%
CCOC(=O)c1sc(=NC(=O)c2ccc(S(=O)(=O)N3CC(C)OC(C)C3)cc2)n(C)c1C (stereo not drawn)	-3%	0	u	-24	-5%	u
COc1ccc(N2C(=O)C(F)(F)C2c2ccccc2F)cc1 (stereo not drawn)	x	3	-5%	2	-1%	u
Cc1ccc2nc(-c3cccnc3)oc2c1	-9%	47*	267%	131*	3%	x
Cc1cccc(C)c1OCc1cc(C(=O)N2CCC(c3ccccc3)CC2)no1	-15%	41*	-12%	100*	-3%	u
Brc1cccc2sc(N3CCN(c4ccccc4)CC3)nc12	x	24*	31%	30*	-8%	0%
O=C(NNc1ccccc1)Nc1ccccc1F	1%	20*	-3%	87*	-4%	37%
Nc1nc(-c2cccnc2)nn1C(=O)c1ccccc1Cl	4%	-1	5%	-12	-1%	56%
Cn1c(C(=O)OC(C(=O)NC2CCCCC2)c2ccncc2)cc2sccc21 (stereo not drawn)	-3%	-1	u	12	-14%	1%
Nc1c(N(CCC2=CCCCC2)C(=O)c2ccc([N+](=O)[O-])o2)c(=O)[nH]c(=O)n1Cc1ccccc1	x	x	10µM*	x	1%	u
N#CC(C#N)=NNc1ccc(OC(F)(F)F)cc1	x	44*	x	60*	x	x
Cc1nn2c(=O)cc(CSc3nc4ccccc4[nH]3)nc2s1	u	22*	x	39	4%	-6%
Cc1ccc(-c2noc(-c3ccccc3C(=O)N3CCCC3)n2)cc1	-10%	35*	0%	54*	-8%	22%
OCCCNC(=S)Nc1ccc(Oc2ccccc2)cc1	-2%	0	-16%	24	-21%	25%
CNC(=S)N(CCc1ccccc1)Cc1cc2cc(OC)c(OC)cc2[nH]c1=O	24%	-1	u	-6	8%	u
CCn1c(CNC(=O)c2ccco2)nnc1SCC(=O)Nc1cc(F)ccc1C	5%	-5	12%	-8	2%	29%
CCOc1ccc(CC(=O)NNC(=S)NC)cc1Br	0%	1	20%	-3	0%	-2%

Screens deposited in PubChem BioAssay by National Center for Advancing Translational Sciences (NCATS).
